3CLpro inhibitor – SARS-CoV 3CLpro protease inhibitors, primary screen, biochemical, quenched FRET; recombinant SARS-CoV 3CLpro, quenched FRET peptide cleavage; inhibition, % at 6 µM; 0.14% of 290,000 active; in the data active = inhibition above about 12%
BH1578 lux ind – inducers of Vibrio cholerae quorum light production without autoinducers, primary screen, BH1578 luxS cqsA deficient, single point; V. cholerae BH1578 lux reporter, luminescence, 6 h; activation, % at 18.7 µM; 0.16% of 350,000 active; AID 588436, 2011; in the data active = activation mostly above about 9.7%, no sharp cut-off
GDH-TPI inh – GDH-TPI coupling enzyme inhibitors, primary screen, artefact control for M. tuberculosis FBA inhibitor project, biochemical, absorbance, full deck. GDH-TPI coupled enzyme counterscreen, NADH absorbance. inhibition, % at 4.8 µM. 1.2% of 360,000 active. AID 588335, 2011; in the data active = inhibition above about 30%;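 note: 0% = DMSO wells and 100% = wells lacking the enzyme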
PrPC surface inh – inhibitors of human cell surface prion protein PrPC, primary screen, cell-based, TR-FRET; 0.43% of 370,000 active; TR-FRET read-out; inhibition, % at 13.8 µM; Major prion protein (Homo sapiens), P04156; in the data active = inhibition above about 24%; note: 0% = median of the test wells and 100% = reference compound wells
FBA Mtb inh – Mtb FBA enzyme inhibitors, primary screen, biochemical, fluorescence, strain H37Rv. Fructose-bisphosphate aldolase (Mycobacterium tuberculosis (strain ATCC 25618 / H37Rv)), …. purified M. tuberculosis FBA, fluorescence read-out. inhibition, % at 1 µM. 2.3% of 360,000 active; in the data active = inhibition above about 27%;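 note: 0% = vehicle and 100% = reference inhibitor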
Target sequence (P9WQA3 whole entry, looked up): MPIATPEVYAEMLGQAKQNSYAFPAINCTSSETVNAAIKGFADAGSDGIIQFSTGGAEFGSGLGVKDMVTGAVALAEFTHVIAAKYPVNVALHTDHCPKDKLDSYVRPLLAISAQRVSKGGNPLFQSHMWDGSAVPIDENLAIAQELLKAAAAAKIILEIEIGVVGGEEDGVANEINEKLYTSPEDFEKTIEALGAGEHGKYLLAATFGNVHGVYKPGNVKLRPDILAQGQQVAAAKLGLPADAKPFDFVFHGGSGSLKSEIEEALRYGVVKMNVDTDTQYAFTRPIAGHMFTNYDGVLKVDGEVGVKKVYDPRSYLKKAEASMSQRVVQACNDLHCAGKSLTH
The depositor's hits bear a star; i = inactive; x = not tested or not shown; + = active, no number. Compounds with a hit are over-represented: about 3.9% of the library has one in this group of screens.

SMILES	3CLpro inhibitor	BH1578 lux ind	GDH-TPI inh	PrPC surface inh	FBA Mtb inh
COC(=O)c1sccc1NC(=O)C1CCCCC1C(=O)O (stereo not drawn)	-2	i	-9	37*	-3
COc1ccc(/C=C2\SC(=Nc3ccccc3OC)NC2=O)cc1	2	-1	50*	-3	-2
COc1ccc(-n2ncc3c2CC(C)(C)CC3NC(=O)c2cn[nH]c2)cc1 (stereo not drawn)	2	i	4	5	3
O=C(Cc1ccccc1)c1ccc(O)cc1O	x	i	38*	1	3
Cc1cccc2cc(-c3nc4ccc(C(=O)O)cc4[nH]3)c(=O)oc12	1	-8	31*	x	34*
CC(=O)CSc1ncnc2scc(-c3ccc(F)cc3)c12	5	0	-5	7	1
CC1(CC(=O)O)C(=O)N=C2C=CC=CN21 (stereo not drawn)	-4	0	2	2	167*
NC(=O)C1CCN(C(=O)COc2ccc3c(c2)oc(=O)c2ccccc23)CC1	-1	0	8	-1	112*
O=C1CCC[C@H]2C[C@H](NCc3ccc(F)cc3)CC[C@]23CCCN13	x	x	x	-8	x
Cc1ccc(/C=N/NC(=O)c2nnn(-c3nonc3N)c2CN(C)C)o1	1	0	28	-3	0
Cc1ccc2nc(C3CCCCC3)c(Cc3cccc(Cl)c3)n2c1	x	x	x	-11	145*
O=C(CCN1C(=O)S/C(=C/c2ccccc2)C1=O)Nc1ccc(O)c(C(=O)O)c1	10	-1	42*	-25	-2
COCCOC(=O)c1cc(C(=O)c2cc(F)ccc2O)coc1=N	1	i	37*	-2	17
O=C(COC(=O)c1cccc(Br)c1)NCC1CCCO1 (stereo not drawn)	x	i	5	4	1
COC(=O)c1ccc(CSc2nc3c(c(=O)[nH]2)CCC3)cc1	x	0	6	-5	0
CCc1cc(=O)oc2c(C)c(OCC(=O)NCCCN3CCOCC3)ccc12	-2	0	12	1	19
Cc1ccc(S(=O)(=O)Nc2nc3ccccc3nc2NCc2ccco2)cc1	7	i	32*	2	22
N#Cc1c(N)nc2c(c1-c1ccc3c(c1)OCO3)CCc1ccccc1-2	4	0	0	-2	31*
O=c1[nH]c(=O)n(Cc2ccccc2)c(O)c1C=NCCN1CCOCC1	-4	0	-7	4	-2
C[C@H]1CN([C@@H](C)CO)C(=O)CCCn2nncc2CO[C@@H]1CN(C)S(=O)(=O)c1ccc(-n2cccn2)cc1	x	0	13	-3	1
Cc1ccccc1NC(=O)[C@@H]1CC(=O)O[C@@H]1c1ccccc1	x	x	x	-5	x
O=C1CCC[C@H]2C[C@H](NCCc3ccncc3)CC[C@]23CCCN13	x	x	x	2	x
C[C@@H]1CN([C@H](C)CO)C(=O)c2cc(C#Cc3ccccc3F)cnc2O[C@@H]1CN(C)S(=O)(=O)c1ccccc1F	x	-3	0	-1	-3
Cc1ccc(NC(=O)C2(S(=O)(=O)c3ccc(Cl)cc3)CC2)cc1	-4	0	9	4	7
CN1c2ccccc2C(=O)NC1c1ccc(Cl)cc1 (stereo not drawn)	-2	0	-2	5	15
SMILES	3CLpro inhibitor	BH1578 lux ind	GDH-TPI inh	PrPC surface inh	FBA Mtb inh
Cc1c(OC(C)C(=O)NCc2ccccn2)ccc2c3c(c(=O)oc12)CCC3 (stereo not drawn)	-1	0	13	-3	30*
CNC(=O)c1cc2c(=O)n3cccc(C)c3nc2n(C(C)C)c1=N	-2	i	7	-34	+
N=c1c(C(=O)NCc2ccco2)cc2c(=O)n3ccccc3nc2n1CC1CCCO1 (stereo not drawn)	-6	-1	20	-39	+
O=C(CC1SC(=O)NC1=O)Oc1ccc(/C=N/NC(=O)c2ccccc2O)cc1 (stereo not drawn)	3	0	42*	3	3
Cc1ccc(-c2c(C(=O)NCC(C)C)oc(=O)c3ccccc23)cc1	x	x	x	0	x
Cc1cc(-c2nc3ncccc3o2)ccc1NC(=S)NC(=O)C(C)C	-2	i	11	-2	4
COc1cccc(/C=C/C(=O)c2c(O)cc(C)oc2=O)c1O	-1	i	23	-7	-4
CN(C)CCNc1oc(/C=C/c2ccccc2)nc1C#N	1	i	10	-11	135*
CCOc1ccccc1C(=O)OCC(=O)Nc1cccc(S(=O)(=O)NC2=NCCCCC2)c1	x	6	7	0	1
Cc1nc2c(C#N)c[nH]n2c(=O)c1Cc1ccccc1	1	3	4	0	8
CCOC(=O)COc1cc(OCC(=O)OCC)c2c3c(c(=O)oc2c1)CCCC3	1	i	6	12	160*
O=C(CSc1cccc2cccnc12)N/N=C/c1ccc(F)cc1	-3	i	12	0	16
O=C(O)c1ccc(/C=N/Nc2nc3ccccc3[nH]2)cc1	-3	0	75*	-1	2
CCNC(=O)c1cc2c(=O)n3cccc(C)c3nc2n(CCc2ccccc2)c1=N	-4	7	9	-26	+
COc1ccc(N(CC(=O)NC2CC3CCC2C3)S(=O)(=O)c2ccc(C)cc2)cc1Cl (stereo not drawn)	x	-3	-14	3	-1
CCc1cc(=O)oc2c3c(cc(OCC(=O)NCCC(=O)O)c12)OC(C)(C)CC3	2	1	12	-7	177*
COc1cccc(S(=O)(=O)N(C)C[C@@H]2OCc3cn(nn3)CCCC(=O)N([C@@H](C)CO)C[C@H]2C)c1	x	0	-1	3	0
CCN(CC)C(=O)c1sc2[nH]c(=S)n(-c3ccccc3)c(=O)c2c1C	-4	-1	33*	-1	1
Cc1ccc(/C=N/NC(=S)NC(C)C)o1	-1	-3	29	-4	2
CCOC(=O)C[C@H]1c2ccc(C(F)(F)F)cc2S(=O)(=O)N1c1cccc(OC)c1	x	-1	8	8	1
COC1=C[C@H](C(=O)NCc2ccc(Br)cc2)C(C)C(c2ccccc2)CC1=O (stereo partly drawn)	x	x	x	0	x
CCCC(C(=O)NC1CCCC1)N(C(=O)c1snc(C(N)=O)c1N)c1ccc(F)cc1 (stereo not drawn)	0	0	0	-3	11
CN(C)S(=O)(=O)c1ccc2nc(NC(=O)c3cccnc3)sc2c1	-1	-1	36*	1	0
CCn1c(-c2ccc[nH]c2=O)nc2ccccc21	2	i	4	-3	134*
Cc1ccc(S(=O)(=O)NCCC(=O)Oc2ccc3ccc(=O)oc3c2)cc1	10	0	6	2	+
Cc1ccc(C)c(-n2ccnc2SCC(=O)c2c(N)n(C3CC3)c(=O)[nH]c2=O)c1	x	-2	3	-5	6
O=C(NC1CCCC1)[C@@H]1CCCN1C(=O)[C@@H](NS(=O)(=O)c1ccc(F)cc1F)c1ccccc1	x	x	x	-1	x
